The chains are these.
B1: ENSMUSG00000058297.11|Spock2 (ssRNA)
RNA: GGGAGUUCUACAGUCCGACGAUCGCUUCGAUAUCCGCAUGCUAUGAGGCGGGUGAGGCAGAUGAUGGAGGCUACAUCUGGUAGAUAGCCCUCGACGGCCUCGGCAGGCCAGGGUGCCGACGGCCAGAAAGACAGGCCAGAAGAGACCUGGACAACAGCAGGCAACUUAGCAAAUGGAUCCGGAAGUCAGUGCGGAGGACCCUGGCUCCAGUGGGGGAGGACUGGGGAGUGUGGCUUGUGUGUAUGUGUGAUAUGAGAUGUGUGUGUAUGAUGUGAGAUGUGAGUGUGUGAUGUGAGAUGUGUGCUCUUGCGGUCGCACUAGUGUGGAAUUCUCGGGUGUCAAGG
B2: ENSMUSG00000058297.14|Spock2 (ssRNA)
RNA: GGGAGUUCUACAGUCCGACGAUCGCUUCGAUAUCCGCAUGCUAUGAUGGAGGCUACAUCUGGUAGAUAGCCCUCGACGGCCUCGGCAGGCCAGGGUGCCGACGGCCAGAAAGACAGGCCAGAAGAGACCUGGACAACAGCAGGCAACUUAGCAAAUGGAUCCGGAAGUCAGUGCGGAGGACCCUGGCUCCAGUGGGGGAGGACUGGGGAGUGUGGCUUGUGUGUAUGUGUGAUAUGAGAUGUGUGUGUAUGAUGUGAGAUGUGAGUGUGUGAUGUGAGAUGUGUGUAUGUGAGAUGUGUGUGUCUCUUGCGGUCGCACUAGUGUGGAAUUCUCGGGUGUCAAGG
B3: ENSMUSG00000058297.16|Spock2 (ssRNA)
RNA: GGGAGUUCUACAGUCCGACGAUCGCUUCGAUAUCCGCAUGCUACAUCUGGUAGAUAGCCCUCGACGGCCUCGGCAGGCCAGGGUGCCGACGGCCAGAAAGACAGGCCAGAAGAGACCUGGACAACAGCAGGCAACUUAGCAAAUGGAUCCGGAAGUCAGUGCGGAGGACCCUGGCUCCAGUGGGGGAGGACUGGGGAGUGUGGCUUGUGUGUAUGUGUGAUAUGAGAUGUGUGUGUAUGAUGUGAGAUGUGAGUGUGUGAUGUGAGAUGUGUGUAUGUGAGAUGUGUGUGUGUGUGUGUGUGUCUCUUGCGGUCGCACUAGUGUGGAAUUCUCGGGUGUCAAGG
B4: ENSMUSG00000058297.15|Spock2|161:165;169:182;191:202;216:222;231:240;246:260 (ssRNA)
RNA: GGGAGUUCUACAGUCCGACGAUCGCUUCGAUAUCCGCAUGCUAAGGCUACAUCUGGUAGAUAGCCCUCGACGGCCUCGGCAGGCCAGGGUGCCGACGGCCAGAAAGACAGGCCAGAAGAGACCUGGACAACAGCAGGCAACUUAGCAAAUGGAUCCGGAAGUCAGUGCGGAGGACCCUGGCUCCAGUGGGGGAGGACUGGGGACACACGCUACACACAUACACACAUAUGAGAACACACACAUACAUGUGAGAUGUGACACACACAUGUGAGAACACACAUACUGAGAACACACACACACACACUCUUGCGGUCGCACUAGUGUGGAAUUCUCGGGUGUCAAGG
B5: ENSMUSG00000058297.2|Spock2|239:243;247:260 (ssRNA)
RNA: GGGAGUUCUACAGUCCGACGAUCGCUUCGAUAUCCGCAUGCUAUGAGGAAGAAAAGGAGACAGAAGAGGCAGGGGAGGAGGCCGAGGAGGAGGAGGGUGAGGCGGGUGAGGCAGAUGAUGGAGGCUACAUCUGGUAGAUAGCCCUCGACGGCCUCGGCAGGCCAGGGUGCCGACGGCCAGAAAGACAGGCCAGAAGAGACCUGGACAACAGCAGGCAACUUAGCAAAUGGAUCCGGAAGUCAGUGCGGAGGACCCUGGCUCCAGUGGGGGAGGACUGGGGACACACGCUACACACAUACACACCUCUUGCGGUCGCACUAGUGUGGAAUUCUCGGGUGUCAAGG
B6: ENSMUSG00000058297.15|Spock2 (ssRNA)
RNA: GGGAGUUCUACAGUCCGACGAUCGCUUCGAUAUCCGCAUGCUAAGGCUACAUCUGGUAGAUAGCCCUCGACGGCCUCGGCAGGCCAGGGUGCCGACGGCCAGAAAGACAGGCCAGAAGAGACCUGGACAACAGCAGGCAACUUAGCAAAUGGAUCCGGAAGUCAGUGCGGAGGACCCUGGCUCCAGUGGGGGAGGACUGGGGAGUGUGGCUUGUGUGUAUGUGUGAUAUGAGAUGUGUGUGUAUGAUGUGAGAUGUGAGUGUGUGAUGUGAGAUGUGUGUAUGUGAGAUGUGUGUGUGUGUGUCUCUUGCGGUCGCACUAGUGUGGAAUUCUCGGGUGUCAAGG
B7: ENSMUSG00000058297.3|Spock2|233:237;241:254 (ssRNA)
RNA: GGGAGUUCUACAGUCCGACGAUCGCUUCGAUAUCCGCAUGCUAAGAAAAGGAGACAGAAGAGGCAGGGGAGGAGGCCGAGGAGGAGGAGGGUGAGGCGGGUGAGGCAGAUGAUGGAGGCUACAUCUGGUAGAUAGCCCUCGACGGCCUCGGCAGGCCAGGGUGCCGACGGCCAGAAAGACAGGCCAGAAGAGACCUGGACAACAGCAGGCAACUUAGCAAAUGGAUCCGGAAGUCAGUGCGGAGGACCCUGGCUCCAGUGGGGGAGGACUGGGGACACACGCUACACACAUACACACAUAUGACUCUUGCGGUCGCACUAGUGUGGAAUUCUCGGGUGUCAAGG
B8: ENSMUSG00000058297.16|Spock2|155:159;163:176;185:196;210:216;225:234;240:260 (ssRNA)
RNA: GGGAGUUCUACAGUCCGACGAUCGCUUCGAUAUCCGCAUGCUACAUCUGGUAGAUAGCCCUCGACGGCCUCGGCAGGCCAGGGUGCCGACGGCCAGAAAGACAGGCCAGAAGAGACCUGGACAACAGCAGGCAACUUAGCAAAUGGAUCCGGAAGUCAGUGCGGAGGACCCUGGCUCCAGUGGGGGAGGACUGGGGACACACGCUACACACAUACACACAUAUGAGAACACACACAUACAUGUGAGAUGUGACACACACAUGUGAGAACACACAUACUGAGAACACACACACACACACACACACUCUUGCGGUCGCACUAGUGUGGAAUUCUCGGGUGUCAAGG
B9: ENSMUSG00000058297.11|Spock2|185:189;193:206;215:226;240:246;255:260 (ssRNA)
RNA: GGGAGUUCUACAGUCCGACGAUCGCUUCGAUAUCCGCAUGCUAUGAGGCGGGUGAGGCAGAUGAUGGAGGCUACAUCUGGUAGAUAGCCCUCGACGGCCUCGGCAGGCCAGGGUGCCGACGGCCAGAAAGACAGGCCAGAAGAGACCUGGACAACAGCAGGCAACUUAGCAAAUGGAUCCGGAAGUCAGUGCGGAGGACCCUGGCUCCAGUGGGGGAGGACUGGGGACACACGCUACACACAUACACACAUAUGAGAACACACACAUACAUGUGAGAUGUGACACACACAUGUGAGAACACACCUCUUGCGGUCGCACUAGUGUGGAAUUCUCGGGUGUCAAGG

The full ranking holds about 9,900 sequences; the median of “r (bound/input frequency ratio)” is about 0.7, and the highest 2% start at about 6.5. This is one part of a sample in which the highest values are shown more often than they occur.

The target of this assay is TDP-43 (Homo sapiens, UniProt Q13148 1-414). The assay can be described thus: RNA Bind-n-Seq with designed 260-mer pool; 25 mM Tris-HCl, 150 mM KCl, 3 mM MgCl2, BSA (printed 500 mg/mL), 20 units/mL SUPERase IN; pH not stated; 500 nM RNA pool, 1 h, 4 C; TDP-43 5, 50, 500 nM; high values mean tight binding. The following applies: protein: recombinant; tags: SBP (GST cleaved off with PreScission; pGEX-GST-SBP). An outline of the steps: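 In 25 mM Tris-HCl, 150 mM KCl, 3 mM MgCl2, BSA and SUPERase IN, 500 nM of an in vitro-transcribed 260-nt 3′ UTR oligo pool was incubated for 1 h at 4 °C with SBP-tagged TDP-43 (5, 50 or 500 nM) captured on streptavidin beads. RNA remaining after washes was biotin-eluted, reverse transcribed, PCR-amplified and sequenced. Binding, R, is the bound-sample abundance of each oligo, normalized to mapped reads, divided by its abundance in input. Each duplicate used a separate, independent protein batch.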
Chain of TDP-43 (Q13148 whole entry): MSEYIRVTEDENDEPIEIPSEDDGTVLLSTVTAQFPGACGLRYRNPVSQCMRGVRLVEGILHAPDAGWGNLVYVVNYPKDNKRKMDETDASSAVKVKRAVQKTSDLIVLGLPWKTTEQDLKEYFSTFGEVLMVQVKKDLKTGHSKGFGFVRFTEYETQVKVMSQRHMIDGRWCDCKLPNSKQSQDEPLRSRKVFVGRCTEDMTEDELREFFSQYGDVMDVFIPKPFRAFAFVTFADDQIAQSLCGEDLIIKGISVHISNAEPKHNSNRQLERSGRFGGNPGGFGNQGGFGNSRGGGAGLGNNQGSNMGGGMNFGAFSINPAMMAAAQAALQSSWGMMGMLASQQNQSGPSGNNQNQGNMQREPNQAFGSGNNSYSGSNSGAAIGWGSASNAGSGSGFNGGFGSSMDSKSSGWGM
For the molecule B1, the binding signal was 8.12 R (bound/input frequency ratio). The result for B2 reads 8.13 R (bound/input frequency ratio). The result for B3 reads 7.85 R (bound/input frequency ratio); that for B4, 2.53 R (bound/input frequency ratio); that for B5, 2.26 R (bound/input frequency ratio). The result for B6 reads 7.97 R (bound/input frequency ratio); that for B7, 2.67 R (bound/input frequency ratio); that for B8, 2.54 R (bound/input frequency ratio). As to B9, the binding signal is 2.53 R (bound/input frequency ratio).

The record behind these values is publication PMC12864922, “TDP-43 directly inhibits mRNA accumulation in neurites through modulation of mRNA stability”.
